# Assay outcomes deposited in PubChem by National Center for Advancing Translational Sciences (NCATS).
# The list is not random: actives were taken first. Their share in the collection is about 2.8%.
# LDHA block: blocks human lactate dehydrogenase A | activity change, % (values are at about 110 or 230 µM) | actives 0.15% (n = 480,000) | purified LDHA, NADH/diaphorase-resazurin fluorescence; stronger effect = lower value | AID 1347041 | P00338; in the data active means activity change below about -30%; inconclusive means mostly about -25% to -30%;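 further: plate controls were DMSO wells for no effect and wells without enzyme for full effect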
#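 Resorufin fluorescence (ex540/em590), read at 0 and 20 min after diaphorase/resazurin addition, reports the NADH left after a 5 min room-temperature reaction of 2 nM human LDH5 with 0.06 mM NADH and 0.2 mM pyruvate.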
# RGS4 inh: inhibitors of human regulator of G protein signaling 4 | AID 504845 | P49798 | Potency, µM (titrated, usually from 114 µM), inactives show top-dose activity change, negative = inhibition, hits mostly inhibitors | Transcreener GDP fluorescence polarization, RGS4-accelerated GTP hydrolysis | actives 0.039% (n = 390,000); active means well fitted inhibition curve with a large enough effect; inconclusive means small, poorly fitted or top-dose-only effect; inactive means no such curve, though single readings can be large or run the other way; further: potency means the concentration at half of the fitted maximal effect; on the % scale 0 is the no-effect control and ±100 the full control effect; nearly all actives have a fitted effect of over 75% in size
# Target sequence (P49798 whole entry, looked up): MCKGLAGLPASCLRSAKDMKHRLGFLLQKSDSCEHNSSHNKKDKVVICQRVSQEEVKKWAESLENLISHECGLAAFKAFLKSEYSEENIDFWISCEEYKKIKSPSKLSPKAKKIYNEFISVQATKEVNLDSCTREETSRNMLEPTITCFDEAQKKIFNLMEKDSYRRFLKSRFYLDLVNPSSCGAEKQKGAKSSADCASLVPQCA
#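 MLSMR compounds (23 nl, pin-transferred) preincubated 10 min at room temperature with a 500nM (2x) first reagent, then RGS4 at 900nM (2x) plus Transcreener GDP mix added; fluorescence polarization (620/688 nm) read before and after 90 min at 30 °C.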
# PI4K2A inh: blocks human PI4K2A kinase activity; Q9BTU6; purified PI4K2A, ADP-Glo luminescence, 1 h; stronger effect = lower value; activity change, negative = inhibition, % at 76.9 µM; actives 0.13% (n = 420,000); in the data active means activity change below about -50%; inconclusive means mostly about -30% to -49%;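 further: -100% = wells without enzyme as full effect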
# Target sequence (Q9BTU6 whole entry, looked up): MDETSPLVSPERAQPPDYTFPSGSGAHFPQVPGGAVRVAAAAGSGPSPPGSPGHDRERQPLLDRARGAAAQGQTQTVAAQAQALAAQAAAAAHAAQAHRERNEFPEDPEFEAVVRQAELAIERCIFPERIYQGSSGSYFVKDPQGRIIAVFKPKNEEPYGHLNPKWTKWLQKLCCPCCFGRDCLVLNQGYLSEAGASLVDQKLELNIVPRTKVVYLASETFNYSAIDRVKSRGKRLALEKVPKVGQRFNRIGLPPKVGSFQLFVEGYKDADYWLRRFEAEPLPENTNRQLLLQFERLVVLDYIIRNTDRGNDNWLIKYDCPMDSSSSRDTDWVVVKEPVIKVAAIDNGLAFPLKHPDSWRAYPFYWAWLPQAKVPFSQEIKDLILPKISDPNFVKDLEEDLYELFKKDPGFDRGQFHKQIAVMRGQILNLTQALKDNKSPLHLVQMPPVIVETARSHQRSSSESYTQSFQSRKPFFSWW
#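 PI4K2A activity was measured by ADP-Glo luminescence: enzyme (4 ug/mL stock) and phosphatidylinositol (1.2 mM stock) in Tris pH 7.5/MgCl2/EGTA/Triton X-100 buffer were reacted with ATP (300 microM stock) for one hour at ambient temperature.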
# D3 ag: activates the human D3 dopamine receptor; P35462; D3R DiscoveRx beta-arrestin cells, luminescence, 90 min; max activation, %; actives 0.58% (n = 410,000); AID 652048; in the data active means max activation above about 30%; further: 0% is about no effect
#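 Cells at 1500/well, incubated overnight, then treated with pinned compounds (dopamine as control) for 90 min at 37 degrees C. DiscoveRx reagent added for 30 - 60 minutes at room temperature; luminescence read.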
# DRD3 antagonist: blocks the human D3 dopamine receptor; max response, negative = inhibition, %; P35462; D3R cells, DiscoveRx beta-arrestin luminescence, antagonist mode; stronger effect = lower value; actives 2.5% (n = 360,000); AID 652054; in the data active means max response below about -50%; inconclusive means no clear call, values can overlap the other calls; further: on the % scale 0 is the no-effect control and ±100 the full control effect
#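 Cells plated overnight at 1500 cells/well, then exposed to library compounds with dopamine controls for 90 minutes at 37 degrees C. DiscoveRx reagent added for 30–60 minutes at room temperature; luminescence read, quantitative HTS format.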
# pAkt inh: Akt phosphorylation inhibition | activity change, % for hits at 50 µM | Neuro2A IGF-stimulated pAkt S473 HTRF, 20 min; stronger effect = lower value | actives 0.32% (n = 360,000); in the data active means activity change below about -80%; inconclusive means mostly about -51% to -80%; further: on the % scale 0 is the no-effect control and ±100 the full control effect
#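 Neuro2A cells in DMEM with 0.5% FBS, overnight at 37 deg C, given compound at single 50 µM final, then IGF (6 nM final) for 20 min at 37 deg C. Lysed; phospho-Akt Ser473 by HTRF after 24 h, 665/615 ratio.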
# * marks the source's active call; other numbers are inactive results; i = inactive; ? = inconclusive; . = no result shown; [ ] = another dose, or the depositor's remark.
SMILES,LDHA block,RGS4 inh,PI4K2A inh,D3 ag,DRD3 antagonist,pAkt inh
CC1CCN(c2ccccc2NC(=S)NC(=O)c2cccs2)CC1,1,5%,0,-6,-58*,i
CC(C)(C)OC(=O)N1CCC(NC(=O)c2nc[nH]c2C(=O)NCC(=O)OCc2ccccc2)CC1,4,-41%,1,69*,95,i
COc1ccc2oc(-c3cccc(NC(=O)CC45CC6CC(CC(C6)C4)C5)c3)nc2c1,4,.,.,.,.,.
CCCCNc1nc2ccccc2n1CC(=O)N1CCc2ccccc2C1,1,15%,-1,-45,-76*,i
CCOC(=O)c1cnc2ccc(OCC)cc2c1N1CCN(c2ccccc2OC)CC1,6,-3%[11.4 µM],-5,34*,69,i
COc1ccc(OC)c(-c2cc(C(=O)Nc3c(C)nn(Cc4ccc(C)cc4)c3C)no2)c1,0,24%,3,35*,.,.
O=C(NCCN1CCC(n2c(=O)[nH]c3ccccc32)CC1)c1ccccc1,-5,.,-2,-13,-113*,i
COc1cc(-c2cc(C(=O)O)c3ccccc3n2)ccc1O,15,.,.,.,.,.
CN1C(C(=O)c2ccccc2)=C(NC(=O)c2ccc(F)cc2)c2ccccc2S1(=O)=O,0,-6%,5,-9,.,.
Cc1ccc(-n2ncc(C#N)c2/N=C/N2CCN(C)CC2)cc1,-2,-28%,1,2,-76*,i
Cc1cc(=O)[nH]c(-n2nc(C)c(Oc3ccccc3O)c2C)n1,0,-11%,2,9,0,-110%*
COc1ccc2c(C)c(CC(=O)O)c(=O)oc2c1OC,4,.,.,.,.,.
S=c1[nH]nc(COc2ccc3ccccc3c2)o1,-11,-22%,-7,0,-62*,i
O=C(CSc1cccc2cccc(Cl)c12)NCc1ccco1,11,.,.,.,.,.
COc1cc(C(=O)/C=C/c2cccnc2)c([N+](=O)[O-])cc1OC,-6,-44%,-7,0,-73*,i
COc1ccc(C2CCCN2CC(=O)N(CCC#N)c2ccccc2)cc1 (centres undefined),0,.,.,.,.,.
CC(C)OCCCNC(=O)c1ccc(CN2CCc3ccccc3C2)cc1,-4,-21%,3,-20,-67*,i
CC1CCCN(CCCNC(=O)c2ccc3c(c2)N(Cc2ccc(F)cc2)C(=O)c2ccccc2S3=O)C1 (centres undefined),-5,20%,0,-20,-82*,i
CCCCc1cc(=O)oc2cc(OCC(=O)O)ccc12,-2,.,.,.,.,.
COc1ccc(OCCN2CCC(C(=O)NC(c3ccc(C)cc3)c3ccccn3)CC2)cc1 (centres undefined),-1,.,-4,-18,-74*,i
CSc1cccc(CN2CCN(CCC(C)C)C(CCO)C2)c1 (centres undefined),-12,-17%,0,-13,-51*,i
Cc1ccccc1-n1nnnc1C(C)(C)NC1CCCCC1,-9,.,.,.,.,.
Cc1cc2oc(=O)cc(CN3C(=O)c4ccccc4S3(=O)=O)c2cc1C(C)C,-7,.,.,.,.,.
COc1ccc(C(CNC(=O)c2cccc(S(=O)(=O)Nc3ccccc3OC)c2)N2CCCCC2)cc1 (centres undefined),-3,-1%,-2,-28,-81*,i
CCn1c(SCC(=O)N2CCCC2)nc2ccccc2c1=O,0,-3%,-4,26,-6,i
SMILES,LDHA block,RGS4 inh,PI4K2A inh,D3 ag,DRD3 antagonist,pAkt inh
COc1cc(/C=C/C(=O)N2CCN(CC(=O)N3CCCC3)CC2)cc(OC)c1OC,.,.,.,3,.,.
Cc1ccccc1C(=O)N1[C@@H](C(C)C)COc2cc(Br)ccc2S1(=O)=O,1,-37%,3,35*,15,i
N#Cc1c(NC(=O)CN2CCOCC2)oc(-c2ccccc2)c1-c1ccccc1,1,26%,16,-3,-59*,-107%*
CCCCN(Cc1ccccc1)c1ccc(NS(=O)(=O)c2ccc(C)cc2C)cc1C(=O)O,9,.,.,.,.,.
O=C(NCc1ccccc1)c1cc(C2CCCN(S(=O)(=O)c3cccs3)C2)on1 (centres undefined),-1,.,-1,-21,-68*,i
O=C1NC(=S)N/C1=C/c1cccc([N+](=O)[O-])c1O,-4,-8%,-6,-8,-75*,i
COc1ccc(OC)c(-c2cc(C(=O)Nc3c(C)nn(Cc4ccccc4Cl)c3C)no2)c1,-3,-2%,13,25,3,i
COC(=O)c1ccccc1-c1c2ccc(=N)cc-2oc2cc(N)ccc12,-58*,?,-1,-36,-64*,i
COC(=O)c1ccc(CN2CCCC(CO)(Cc3ccc(F)cc3F)C2)cc1 (centres undefined),1,29%,-1,-18,-96*,i
CCCc1nc(SCC(=O)c2ccc(OC)cc2)c2ccccc2n1,-3,-29%,-8,33*,36,i
CCC(C)NC(=O)Nc1ccc2c(c1)N(S(=O)(=O)CC)CC2 (centres undefined),-9,.,.,.,.,.
CCC(C(=O)Nc1cccc(OC)c1)n1nnc(C(=O)OC)c1C(=O)OC (centres undefined),1,.,.,.,.,.
Cc1ccccc1OC(=O)C(c1ccccc1)c1ccccc1,13,.,.,.,.,.
CCc1ccc(C2Cc3ccccc3N2)cc1 (centres undefined),15,.,.,.,.,.
CN1CCN(C(=O)NC2CCCCC2)CC1,-21,-23%,7,-1,-54*,i
CCN1CCN(c2nc(Nc3ccc(OC)cc3)nc(N)c2[N+](=O)[O-])CC1,-8,12%,0,-27,-54*,i
COc1ccc(N2CCN(C(=O)CSc3nnc4c(C)cc5ccc(C)c(C)c5n34)CC2)cc1,0,9%,-5,-3,-4,-119%*
CN(C)C(=O)C12CCC(C)(c3nc4ccccc4nc31)C2(C)C (centres undefined),0,19%,5,1,14,i
Clc1ccc(N2CCN(c3ncnc4nc[nH]c34)CC2)cc1Cl,-31*,.,.,.,.,.
Cc1ccccc1NC(=S)NCC(c1cccnc1)N(C)C (centres undefined),-4,-6%,-3,2,1,i
Cc1cc(N2C(=O)C(O)=C(C(=O)c3cc4ccccc4o3)C2c2ccc(F)cc2)no1 (centres undefined),22,.,.,.,.,.
Cc1ccccc1NC(=O)c1nc(S(C)(=O)=O)ncc1Cl,-4,?,4,-13,-81*,i
C(=C\c1ccco1)/c1nc2ccccc2[nH]1,-2,-40%,-23,-1,1,i
Cc1ccc2nc(-c3cccc(SC4CCCCC4)c3)c(NCc3ccccc3)n2c1,-1,4%,1,5,58,i
Cc1ccc(C(=O)O)cc1NC(=S)NC(=O)c1ccc(-c2ccccc2)cc1,?,?,4,-23,-52*,i
CC(=O)c1cccc(NC(=O)C(C)Oc2ccc3ccc(=O)oc3c2)c1 (centres undefined),12,.,.,.,.,.
Nc1ccccc1Nc1ccc([N+](=O)[O-])cc1[N+](=O)[O-],2,-13%,-2,4,4,i
